Compound activity deposited in PubChem by several laboratories.
hgDAF-12 ag: agonists of H. glycines DAF-12 nuclear receptor; activation, % at 6.8 µM; HEK293 GAL4-hgDAF12 UAS-luciferase reporter, agonist luminescence; normalized to butyrate control; actives 1.8% (n = 370,000); AID 687014;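 active = activation above a cutoff set at the mean of all screened compounds plus 3 SD, cut at about 10% in these data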;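 also: 0% = DMSO wells and 100% = sodium butyrate wells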
esBAF inh: blocks esBAF chromatin remodeling in mouse ES cells. Bmi1-luciferase knock-in reporter, 24 h; 100% = twice the neutral-well signal. reporter increase, % at 12.5 µM. actives 2% (n = 350,000). AID 602393; in the data active = activation above about 40%;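 also: 0% = median of the plate's neutral control wells and 100% = double that signal; a rise in the Bmi1 reporter signal indicates esBAF inhibition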
DAX1 inh: inhibitors of DAX1 repression of SF-1 activated StAR promoter | HEK293T StAR-luciferase reporter, SF-1/DAX-1 repression relief | inhibition, % at 6.8 µM | actives 1.1% (n = 370,000);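 active = inhibition above the mean over all tested compounds plus 3 SD, cut at about 3.6% in these data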;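 also: 0% = DAX-1 cells with DMSO and 100% = cells lacking DAX-1 with DMSO; higher inhibition means more luminescence from relief of DAX-1 repression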
Wnt bcat act: activators of Wnt/beta-catenin signaling; Wnt/beta-catenin reporter cell assay, activator, plate reader; activation, % at 9.35 µM; actives 1.2% (n = 300,000); in the data active = activation above about 30%, passing the limit was not always enough;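 also: 0% = neutral control wells and 100% = positive control wells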
hcDAF12 agonist: H. contortus DAF-12 activation, primary screen | actives 1.4% (n = 370,000) | activation, % at 6.8 µM | HEK293 hcDAF-12 lit1-tk-luc reporter, luminescence; 0% DMSO, 100% Δ7-dafachronic acid;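 active = activation above the mean of all tested compounds plus 3 SD, cut at about 5.5% in these data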;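 also: 100% = response to 3 µM Δ7-dafachronic acid high control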
ssDAF-12 act: activates DAF-12 receptor from parasite S. stercoralis; actives 1% (n = 370,000); HEK293 ssDAF-12/GRIP1 lit1-tk-luc reporter, luminescence; % of 3 µM dafachronic acid response; activation, % at 6.8 µM;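 active = activation above the mean over all tested compounds plus 3 SD, cut at about 0.9% in these data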;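 also: 0% = DMSO-only wells and 100% = 3 µM delta7-dafachronic acid wells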
hgDAF12 conf: confirmation of H. glycines DAF-12 agonists; actives 80% (n = 3,300); shares compounds with hgDAF-12 ag; HEK293 GAL4-hgDAF12 luciferase reporter, agonist mode; percent of butyrate response; activation, % at 6.8 µM;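 active = mean activation over triplicate wells above the hit cutoff derived from the earlier primary screen, cut at about 11% in these data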;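 also: 0% = DMSO low control and 100% = 2 mM sodium butyrate high control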
LXRb DAF12 ctr: counter-screen for DAF-12 agonists: agonists of human LXR-beta | shares compounds with hgDAF-12 ag | HEK293 Gal4-LXR luciferase reporter, 24 h | activation, % at 6.8 µM | 3,300 tested, under 10 active | AID 743051;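 active = mean activation of the triplicate above a set limit carried over from the primary screen, none filed active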
Target sequence (P55055 whole entry, looked up, the tested form may be a part): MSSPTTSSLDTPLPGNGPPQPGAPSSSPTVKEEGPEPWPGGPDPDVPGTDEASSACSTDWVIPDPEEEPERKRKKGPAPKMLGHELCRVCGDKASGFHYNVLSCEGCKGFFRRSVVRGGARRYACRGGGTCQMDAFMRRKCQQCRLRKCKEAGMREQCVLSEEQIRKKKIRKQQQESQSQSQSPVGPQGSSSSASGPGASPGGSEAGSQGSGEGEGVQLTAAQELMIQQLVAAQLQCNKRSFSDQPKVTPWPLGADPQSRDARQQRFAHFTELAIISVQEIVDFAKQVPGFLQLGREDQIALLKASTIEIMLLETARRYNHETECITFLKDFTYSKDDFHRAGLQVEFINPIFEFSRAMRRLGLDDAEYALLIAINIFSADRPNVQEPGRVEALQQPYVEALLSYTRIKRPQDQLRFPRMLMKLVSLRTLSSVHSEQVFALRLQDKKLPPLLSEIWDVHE
An asterisk follows results filed as active; ? = inconclusive; . = no result shown. A selection: hits, their analogues and other compounds. The true share with any hit is near 4.2%.

SMILES	hgDAF-12 ag	esBAF inh	DAX1 inh	Wnt bcat act	hcDAF12 agonist	ssDAF-12 act	hgDAF12 conf	LXRb DAF12 ctr
CC(/C=C/c1ccc(OCc2ccccc2)cc1)=N\O	14.1*	.	1.6	25.6	6.1*	-0.7	13.2*	0.6
O=C(C1CCN(S(=O)(=O)c2cccc3cccnc23)CC1)N1CCN(Cc2ccccc2)CC1	-1.1	-0.7	-0.6	-4.9	-0.6	-0.8	.	.
CCCN1CCC(=O)N(CCSc2ccc(NC(C)=O)cc2)CC1	2.0	-1.2	0.1	-2.2	-1.2	-0.7	.	.
O=C(Nc1ccccc1)c1ccc(-c2ccccc2Cl)o1	13.2*	53.3*	2.7	28.8	4.6	0.1	13.0*	0.4
NC(=O)c1cc(N)ccc1N1CCCCC1	22.0*	.	-0.5	-0.3	0.2	-1.6	1.1	0.2
Nc1c(C(=O)NC2CCCCC2)nsc1C(=O)OCC(=O)NC1CCCCC1	-1.8	21.5	-0.5	.	-2.1	-1.7	.	.
COc1cc(/C=N/O)ccc1OCc1ccc(C(=O)O)cc1	13.3*	.	2.4	-28.8	2.6	0.2	15.8*	1.0
CCOc1cc(C2NN=C(c3ccc(C)cc3)S2)ccc1O (stereo unspecified)	14.3*	.	2.5	63.4*	3.6	-0.1	15.7*	0.6
Cn1nnnc1SCC(=O)Nc1nc2c(s1)CCCC2	13.3*	17.8	3.7*	?	6.4*	-0.1	16.4*	0.7
Cc1ccccc1Nc1ncc(C#N)c(N)n1	3.8	7.2	0.9	16.3	0.1	-0.9	.	.
O=C(Oc1ccc2ccc(O)cc2c1)c1ccccc1Cl	13.9*	63.4*	0.8	10.7	3.6	-0.3	7.4	0.4
C/C(=N\Nc1nc2ccccc2s1)c1ccc2c(c1)OCO2	7.0	.	1.0	27.0	2.5	0.3	.	.
O=C(C[C@H]1C=C[C@H](NC(=O)c2cccc(F)c2)[C@@H](CO)O1)NCc1ccccc1	.	-3.5	.	.	.	.	.	.
COc1ccc(NC(=O)Nc2ccc3c(c2)CC(=O)N([C@H](C)CO)C[C@@H](C)[C@H](CN(C)Cc2ccc(C(=O)O)cc2)O3)cc1	.	0.6	.	.	.	.	.	.
COc1ccccc1C(=O)NNC(=O)C(=O)NC1CCCCC1	2.9	0.9	0.1	-3.7	2.6	0.6	.	.
COc1ccc(S(=O)(=O)Nc2cccc3c2O[C@@H](CN(C)C(=O)NC(C)C)[C@@H](C)CN([C@@H](C)CO)C3=O)cc1	.	-2.4	.	.	.	.	.	.
O=C(O)COn1c(-c2ccccc2)nc2ccc([N+](=O)[O-])cc21	14.1*	48.7*	3.2	12.4	4.4	0.6	13.5*	0.6
CC(=O)N(C)C[C@H]1Oc2ncc(C#Cc3ccccc3)cc2C(=O)N([C@H](C)CO)C[C@H]1C	.	-0.9	.	.	.	.	.	.
CC(C)(C)C(=O)c1cnc(Nc2ccccc2Cl)s1	13.4*	?	2.4	.	4.0	0.5	15.8*	0.8
Cc1ccc(NC(=O)c2ccc3snnc3c2)cc1	15.6*	.	1.8	-0.5	2.2	-0.6	15.7*	0.5
C/C(N)=C(/C#N)C(=O)CSc1nnc(-c2ccc3c(c2)OCO3)o1	18.5*	-37.7	5.9*	7.3	6.0*	1.0*	12.2*	0.8
Cc1ccc(S(=O)(=O)N2CCCc3nc(-c4ccc(F)cc4)ccc32)cc1	1.3	.	0.3	0.2	-0.8	-0.3	.	.
COc1ccc(-c2nc3cc([N+](=O)[O-])ccc3o2)cc1	13.9*	.	2.2	18.1	2.4	-0.4	16.6*	0.8
Cc1ccc(-c2ccnc(-c3ccc(O)cc3)n2)cc1	8.1	.	1.3	28.2	0.7	0.0	.	.
COc1cccc(C(=O)N2C[C@H]3[C@@H](c4ccccc42)[C@@H](CO)N3C(=O)c2cccc(F)c2)c1	.	-0.7	.	.	.	.	.	.
SMILES	hgDAF-12 ag	esBAF inh	DAX1 inh	Wnt bcat act	hcDAF12 agonist	ssDAF-12 act	hgDAF12 conf	LXRb DAF12 ctr
CCn1nc(C)cc1C(=O)N1CCc2c([nH]c3ccccc23)C1c1cc(F)ccc1F (stereo unspecified)	14.4*	.	0.7	15.5	6.2*	0.8	12.7*	0.5
Cc1ccnc(NC(=O)Cc2ccc([N+](=O)[O-])cc2)c1	4.7	24.7	-0.1	0.0	3.0	-0.9	.	.
CCOC(=O)c1cnc(-c2ccccc2)nc1N	14.3*	24.0	4.5*	-0.6	5.0	0.5	15.7*	0.8
COc1ccc(S(=O)(=O)N[C@H]2CC[C@H](CC(=O)O)O[C@@H]2CO)cc1	.	1.0	.	.	.	.	.	.
CC(=O)c1ccc(-c2nnc(CCC(=O)N(C)Cc3cccc4cnccc34)o2)s1	-1.0	.	-0.9	-1.2	-1.3	-1.1	.	.
O=C(N/N=C/c1ccc2c(c1)OCO2)c1ccc2ccccc2n1	3.4	.	1.2	6.2	1.9	0.1	.	.
C=C(C)C1CC=C(C)/C(=N/NC(=O)c2ccoc2C)C1 (stereo unspecified)	20.0*	72.8*	4.3*	.	5.9*	-0.2	0.6	0.1
CN(C(=O)COC(=O)c1ccc2c(c1)OCO2)C1CCCCC1	13.3*	33.3	0.6	-1.8	0.6	-0.9	7.0	0.1
Cc1nnc(NC(=O)c2sc3ccccc3c2Cl)s1	16.4*	.	3.1	27.8	4.5	0.2	11.2*	0.6
CO[C@@H]1CN(C)C(=O)c2cc(NC(=O)c3ccccc3F)ccc2OC[C@@H](C)N(C(=O)c2ccccc2F)C[C@@H]1C	.	-1.4	.	.	.	.	.	.
O=C(C[C@H]1C[C@@H]2c3cc(NC(=O)NC4CCCCC4)ccc3O[C@@H]2[C@@H](CO)O1)NCCc1ccccc1	.	1.3	.	.	.	.	.	.
CC(C)CC(=O)Nc1ccc2nn(-c3ccccc3)nc2c1	14.1*	.	3.4	?	3.8	-0.3	16.4*	0.8
COc1ccc(C(=O)Nc2nc3ccccc3[nH]2)cc1OC	7.3	.	2.0	18.5	1.7	-0.6	.	.
COc1ccc(NC(=O)N(C)C[C@H]2OCCCC[C@H](C)Oc3ccc(NS(=O)(=O)c4ccc(Cl)cc4)cc3C(=O)N([C@@H](C)CO)C[C@@H]2C)cc1	.	2.7	.	.	.	.	.	.
CCNC(=O)C[C@@H]1CC[C@H]2[C@H](COc3ccc(NC(=O)c4ccc(F)cc4)cc3C(=O)N2C)O1	.	5.4	.	.	.	.	.	.
NC(=O)c1cc([N+](=O)[O-])ccc1NCc1cccc2ccccc12	-2.3	12.7	0.1	-3.3	-1.6	-1.5	.	.
Cc1noc(C)c1NC(=O)Nc1ccc2c(c1)CC(=O)N([C@H](C)CO)C[C@H](C)[C@H](CN(C)C(=O)Nc1c(C)noc1C)O2	.	-2.3	.	.	.	.	.	.
Cc1cccc(C)c1NC(=O)C(c1ccccc1)n1c(=O)c(-c2cc3ccccc3[nH]2)nc2ccccc21 (stereo unspecified)	0.9	.	0.5	-2.8	2.8	0.2	.	.
O=C(c1ccc(Cl)cc1)c1coc2ccc(O)cc12	17.5*	9.4	3.5	.	3.1	-0.1	18.4*	1.0
